Compounds without any hit were thinned out: in the full panel of roughly 83,000, 20% have a hit.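 Single-concentration screen, 48 h exposure, 96-well plates. Endpoint: percent growth. Below 10 = active.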 A number with no mark means an inactive call. Active and inactive are the calls of the source.
Experiments:
Assay in all cases: NCI-60 one-dose screen, 48 h (100 = growth as untreated, 0 = no growth, -100 = all killed)
Conditions in all cases: 10 µM unless noted
NCI-H23 lung = test system: NCI-H23 lung
NCI-H226 lung = test system: NCI-H226 lung
NCI-H322M lung = test system: NCI-H322M lung
HOP-62 NSCLC = test system: HOP-62 NSCLC
NCI-H460 lung = test system: NCI-H460 lung
NCI-H522 lung = test system: NCI-H522 lung
A549/ATCC NSCLC = test system: A549/ATCC NSCLC
786-0 renal = test system: 786-0 renal
COLO 205 colon = test system: COLO 205 colon
DU-145 prostate = test system: DU-145 prostate
K-562 leukemia = test system: K-562 leukemia
MALME-3M melanoma = test system: MALME-3M melanoma
MDA-MB-231 breast = test system: MDA-MB-231 breast
RXF 393 renal = test system: RXF 393 renal
SF-268 CNS = test system: SF-268 CNS
SF-295 CNS = test system: SF-295 CNS
SF-539 CNS = test system: SF-539 CNS
UACC-257 melanoma = test system: UACC-257 melanoma
M14 melanoma = test system: M14 melanoma
HOP-92 NSCLC = test system: HOP-92 NSCLC

| SMILES | growth (NCI-H23 lung) | growth (NCI-H226 lung) | growth (NCI-H322M lung) | growth (HOP-62 NSCLC) | growth (NCI-H460 lung) | growth (NCI-H522 lung) | growth (A549/ATCC NSCLC) | growth (786-0 renal) | growth (COLO 205 colon) | growth (DU-145 prostate) | growth (K-562 leukemia) | growth (MALME-3M melanoma) | growth (MDA-MB-231 breast) | growth (RXF 393 renal) | growth (SF-268 CNS) | growth (SF-295 CNS) | growth (SF-539 CNS) | growth (UACC-257 melanoma) | growth (M14 melanoma) | growth (HOP-92 NSCLC) |
| --- | --- | --- | --- | --- | --- | --- | --- | --- | --- | --- | --- | --- | --- | --- | --- | --- | --- | --- | --- | --- |
| C=C1C(=O)O[C@H]2[C@H]1CC/C(COC(=O)NCCc1c[nH]c3ccccc13)=C\CC[C@@]1(C)O[C@@H]21 | 59.5% | 57.3% | 83.2% | 57.7% | 54.2% | -85.7% (active) | 66.9% | -50.3% (active) | -38.2% (active) | 11.7% | 0.512% (active) | -33.5% (active) | -19.3% (active) | -89.3% (active) | 62.3% | 83.4% | -35.6% (active) | 63.3% | -52.1% (active) |  |
| COc1ccc2c(c1)c(-c1nc(-c3c[nH]c4ncccc34)cs1)cn2C | 71.8% | 80.6% | 46.6% | 90.4% | 40.1% | 77.9% |  | 70.1% | 83.7% | 72.5% | 41% |  | 55.3% | 57.2% | 97% | 86% | 66.2% | 85.1% | 63.7% | 60.7% |
| CCSc1sc(-c2ccc(C)cc2)nc1[P+](c1ccccc1)(c1ccccc1)c1ccccc1 | -13.9% (active) | -4.39% (active) | -16.7% (active) | -10.3% (active) | -40.5% (active) | -10.4% (active) | 3.64% (active) | 5.86% (active) | -26% (active) | 4.57% (active) | 0.0447% (active) | -28.4% (active) | -24.8% (active) | -37% (active) | 7.81% (active) | -11.3% (active) | 9.93% (active) | -3.94% (active) | -8.96% (active) |  |
| O=[N+]([O-])c1cc(S(=O)(=O)c2ccc(F)c([N+](=O)[O-])c2)ccc1F | 103% | 109% | 110% | 121% | 99.3% | 89% | 102% | 100% | 83% | 98.1% | 40.4% | 132% | 103% | 82.9% | 108% | 111% | 109% | 75.4% | 81.7% |  |
| O=[N+]([O-])c1ccc(/C=N\Nc2ccccc2)cc1 | 93.9% | 87.7% | 83% | 95.2% | 76.7% | 61% |  | 87.2% | 105% | 97.1% | 25.2% |  | 68.2% | 107% | 73.5% | 55.3% | 107% | 97.2% | 31.6% | 100% |
| CCCCCCCN(CCCCCCC)C(=N)c1ccnc2ccccc12 | 0.856% (active) | 39.3% | -2.85% (active) | -57.2% (active) | -83.9% (active) | -46.7% (active) | -57.4% (active) | -93.6% (active) | -72.9% (active) | 1.08% (active) | -14.9% (active) | -76.2% (active) | -71.3% (active) | -76% (active) | 33% | -78.3% (active) | -82% (active) | -69.4% (active) | -64% (active) |  |
| Oc1ccc(CCC2CCCC(CCc3ccc(OCCF)cc3)N2)cc1 (centres undefined) | 87.3% | 99.3% | 106% | 95.6% | 102% | 95.3% | 91% | 95.9% | 97.2% | 109% | 66% | 117% | 88.9% | 84.7% | 99.1% | 96.4% | 104% |  | 90.4% |  |
| Cn1c(=O)c2c(ncn2CCC(=O)Nc2ccc(F)cc2)n(C)c1=O | 100% | 109% | 105% | 92.6% | 108% | 90.3% |  | 95.1% | 108% | 105% | 96% | 114% | 102% | 115% | 103% | 105% | 96.9% |  | 97.8% | 95.5% |
| Cc1cc(Cl)nc(N(CCNc2ccnc3cc(Cl)ccc23)Cc2ccco2)n1 | 45.6% | 70.3% | 70.6% | 25.6% | 31.7% | 53.2% | 60.6% | -9.46% (active) | 50.9% | 52.2% | 16.2% | 81.3% | 19.3% | -15.7% (active) | 66.7% | 59.4% | -41.6% (active) | 115% | 55.3% |  |
| COc1ccc(C2NC(=O)Nc3ccccc32)c(OC)c1 (centres undefined) | 102% | 89.7% | 96.6% | 98.5% | 101% | 91.6% |  | 103% | 112% | 112% | 93.7% | 85.6% | 94.7% | 110% | 100% | 94.2% | 93.8% |  | 95.6% | 86.7% |
| Cc1cccc2c1NC(=O)[C@@]21[C@H](C(=O)c2ccccc2)[C@]2(C(=O)Nc3ccccc32)[C@H]2CCCN21 | 38.4% [100 µM] | 13% [100 µM] | 48.8% [100 µM] | 4.33% [100 µM] (active) | 12.3% [100 µM] | 17% [100 µM] | 15% [100 µM] | 15.3% [100 µM] | 33.1% [100 µM] | 40% [100 µM] | 30.4% [100 µM] |  | 14.5% [100 µM] | -23.9% [100 µM] (active) | 34.3% [100 µM] | 23.7% [100 µM] | 6.13% [100 µM] (active) |  | 46.1% [100 µM] |  |
| C=C(C)[C@@H]1CC[C@]2(C)[C@H](CC=C3[C@@H]4CC(C)(C)CC[C@]4(C=O)CC[C@]32C)[C@@]1(C)CCCN | 86.4% | 85.5% | 86.5% | 88.9% | 86.3% | 91.8% | 77.6% | 90.4% | -62.3% (active) | 93.3% | 1.54% (active) | 68.8% | 75.2% | 67.1% | 83.2% | 93.2% | 89.3% | 81% | 63.9% |  |
| O=C(NC(Cc1cn(Cc2ccccc2)cn1)C(=O)O)OCC1c2ccccc2-c2ccccc21 (centres undefined) | 98.7% | 102% | 106% | 101% | 115% | 84.2% |  | 102% | 110% | 113% | 88.8% |  | 133% | 117% | 107% |  | 94.6% | 99.1% | 99.8% | 107% |
| Cn1c(=O)c2c(nc(N3CCCC3)n2C)n(C)c1=O | 96.4% | 102% | 105% | 104% | 102% | 91.5% | 85.6% | 97% | 110% | 105% | 99.2% | 103% | 98.9% | 104% | 97.3% | 102% | 101% | 93.2% | 92.3% |  |
| O=C(O)c1cccc2c1-c1ccc(Cl)cc1C2 | 106% | 100% | 97.1% | 106% | 113% | 88.2% | 105% | 110% | 114% | 110% | 97.9% |  | 108% | 124% | 107% | 116% | 104% | 107% | 120% |  |
| COc1ccc(/C=C(\C#N)c2cc3ccccc3n2C(C)=O)cc1 | 88.3% | 102% | 94.6% | 93.3% | 92.4% | 70% | 83.5% | 96.9% | 97.3% | 99.7% | 25.1% | 83.8% | 82% | 88.3% | 97.3% | 84% | 93.8% | 99.6% | 70.7% |  |

Reference: PubChem BioAssay (NCI)
